Assay results from PubChem BioAssay (Tox21).
Several values for one entry are separate records, joined by “and”; a condition that tells them apart may be missing. Equal values may be shown once. Inconclusive results are not listed. Some compounds were tested as several samples or in several runs, with calls that do not always agree. Activity calls are given as the source filed them. Unless noted, calls follow the shape of the dose curve; as a rule, active = well fitted curve in the direction sought with a large enough effect in the repeat runs; inconclusive = weak or mixed curves; inactive = no such curve, though single readings can be large; an effect the other way counts as inactive or inconclusive.

What was measured:
[1] = qHTS assay to identify small molecule antagonists of the glucocorticoid receptor (GR) signaling pathway - cell viability counter screen (AID 720693); also: nearly all actives have a fitted effect of over 55% in size; also: potency is read from the fitted curve at half-maximal effect
[2] = qHTS assay for identifying genotoxic compounds that show differential cytotoxicity against isogenic chicken DT40 cell lines with known DNA damage response pathways - Rev3 mutant cell line (AID 743014); also: nearly all actives have a fitted effect of over 55% in size; also: potency is read from the fitted curve at half-maximal effect
[3] = qHTS assay for identifying genotoxic compounds that show differential cytotoxicity against isogenic chicken DT40 cell lines with known DNA damage response pathways - Rad54/Ku70 mutant cell line (AID 743015); also: nearly all actives have a fitted effect of over 60% in size; also: potency is read from the fitted curve at half-maximal effect
[4] = qHTS assay to identify small molecule antagonists of the androgen receptor (AR) signaling pathway - cell viability counter screen (AID 743033; also: nearly all actives have a fitted effect of over 45% in size; also: potency is read from the fitted curve at half-maximal effect)
[5] = qHTS assay to identify small molecule antagonists of the androgen receptor (AR) signaling pathway using the MDA cell line - cell viability counter screen (AID 743041; also: nearly all actives have a fitted effect of over 45% in size; also: potency is read from the fitted curve at half-maximal effect)
Summary of the method: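 In this qHTS counter assay, fluorescence intensity after CellTiter-Fluor addition indicated viability of MDA-kb2 AR-luc cells given compounds and R1881 for 16 h at 37C.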

[6] = molecular target: Androgen receptor (Homo sapiens) (UniProt P10275); test: qHTS assay to identify small molecule agonists of the androgen receptor (AR) signaling pathway using the MDA cell line (AID 743040; also: nearly all actives have a fitted effect of over 20% in size)
Summary of the method: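 Cell-based luciferase reporter: MDA-kb2, MMTV promoter (AR + GR response elements). 16 h compound exposure at 37C; ONE-Glo, 30 min RT, luminescence.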

[7] = molecular target: Androgen receptor (Homo sapiens) (UniProt P10275); test: qHTS assay to identify small molecule antagonists of the androgen receptor (AR) signaling pathway using the MDA cell line (AID 743042; also: nearly all actives have a fitted effect of over 55% in size; also: potency is read from the fitted curve at half-maximal effect)
Summary of the method: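 MDA-kb2 cells (human breast carcinoma, stably carrying an MMTV-luciferase reporter responsive to AR and GR) were plated at 3,000 cells/well and preincubated 5 hr at 37C, then given compound plus R1881 agonist for 16 h. ONE-Glo luminescence was read.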

[8] = qHTS assay for identifying genotoxic compounds that show differential cytotoxicity against isogenic chicken DT40 cell lines with known DNA damage response pathways - wild type cell line (AID 743012); also: nearly all actives have a fitted effect of over 60% in size
Summary of the method: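 Endpoint: CellTiter-Glo luminescence, 30 min RT. Cells: wild type DT40, 300/well. Exposure: compounds in DMSO, 40 h, 37 C/5% CO2, after ~0.5 h pre-incubation.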

[9] = molecular target: Androgen receptor (Homo sapiens) (UniProt P10275); test: qHTS assay to identify small molecule antagonists of the androgen receptor (AR) signaling pathway (AID 743035; active = well fitted inhibition curve with a large enough effect in the signal ratio in the repeat runs, not every such curve was filed as active; the % refers to the signal ratio; also: potency is read from the fitted curve at half-maximal effect)
Summary of the method: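 R1881 agonist challenge of a HEK293 UAS-beta-lactamase AR reporter line in the presence of compound (16 h, 37C); signal taken as FRET fluorescence after 2 h with LiveBLAzer B/G substrate at room temperature.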

[10] = molecular target: Androgen receptor (Homo sapiens) (UniProt P10275); test: qHTS assay to identify small molecule agonists of the androgen receptor (AR) signaling pathway (AID 743036; active = well fitted activation curve with a large enough effect in the signal ratio in the repeat runs, with a control signal flat, not every such curve was filed as active; the % refers to the signal ratio)
Summary of the method: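 Following a 4 h settling period, AR-UAS-bla HEK293 cells were dosed with compounds for 16 h at 37C. A 2 h room-temperature incubation with LiveBLAzer B/G FRET substrate preceded the fluorescence measurement.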

Measured: Potency

Chain of Androgen receptor (Homo sapiens) (P10275 whole entry, looked up): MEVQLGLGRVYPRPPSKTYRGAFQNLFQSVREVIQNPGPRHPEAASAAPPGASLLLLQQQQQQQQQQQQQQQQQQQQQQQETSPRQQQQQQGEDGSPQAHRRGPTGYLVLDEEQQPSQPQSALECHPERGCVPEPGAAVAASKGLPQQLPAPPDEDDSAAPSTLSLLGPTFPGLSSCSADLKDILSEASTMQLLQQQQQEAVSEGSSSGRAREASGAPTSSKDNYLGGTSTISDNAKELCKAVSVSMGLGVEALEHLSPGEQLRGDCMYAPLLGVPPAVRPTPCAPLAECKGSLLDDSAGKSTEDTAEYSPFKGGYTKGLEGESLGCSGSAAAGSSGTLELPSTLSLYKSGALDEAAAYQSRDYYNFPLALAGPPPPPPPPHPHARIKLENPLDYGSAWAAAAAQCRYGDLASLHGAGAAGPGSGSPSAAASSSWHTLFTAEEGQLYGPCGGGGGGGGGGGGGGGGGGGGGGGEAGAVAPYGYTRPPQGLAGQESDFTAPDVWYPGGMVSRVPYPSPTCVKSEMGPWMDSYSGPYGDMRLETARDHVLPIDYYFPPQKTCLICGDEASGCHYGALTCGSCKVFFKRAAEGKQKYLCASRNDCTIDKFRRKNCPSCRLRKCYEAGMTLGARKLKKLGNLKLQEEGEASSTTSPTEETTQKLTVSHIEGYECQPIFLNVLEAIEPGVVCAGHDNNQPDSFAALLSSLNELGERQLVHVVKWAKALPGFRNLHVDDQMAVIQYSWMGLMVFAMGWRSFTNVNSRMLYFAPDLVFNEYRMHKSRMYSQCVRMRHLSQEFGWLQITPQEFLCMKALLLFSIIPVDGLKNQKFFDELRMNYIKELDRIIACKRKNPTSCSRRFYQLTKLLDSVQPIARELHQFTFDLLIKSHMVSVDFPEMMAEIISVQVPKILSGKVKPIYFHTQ

COC(=O)C(Br)CBr (stereo unspecified)
inactive: [1] | [2] | [3] | [4] | [5]

CCCCNP(N)(N)=S
inactive: [1] | [2] | [3] | [4] | [5]

Cc1ccc(-c2c(Cl)nc(C#N)n2S(=O)(=O)N(C)C)cc1
active: [2] 61.1 µM | [3] 61.1 µM | [4] 43.6 µM | [7] 54.4 µM
inactive: [1] | [6]

CC(C)O.CC(C)O.OCCN(CCO)CCO.OCCN(CCO)CCO.[Ti]
inactive: [1] | [2] | [3] | [4] | [5]

O=C(NCc1cccnc1)Nc1ccc([N+](=O)[O-])cc1
inactive: [1] | [8] | [2] | [4] | [5]

COC1=CC(=O)O[C@@H](CCc2ccccc2)C1
inactive: [1] | [8] | [2] | [4] | [6] | [5] | [7]

Nc1ccc([N+](=O)[O-])cc1[N+](=O)[O-]
inactive: [1] | [4] | [6] | [7]
active: [2] 53.1 µM | [3] 66.8 µM

O=C1C(Cl)C(CCl)CN1c1cccc(C(F)(F)F)c1 (stereo unspecified)
inactive: [1] | [2] | [3] | [4] | [10] | [6] | [5] | [7]
active: [9] 24.5 µM

CC(=O)[C@H]1CC[C@H]2[C@@H]3CC[C@H]4C[C@](C)(O)CC[C@]4(C)[C@H]3CC[C@]12C
inactive: [1] | [8] | [3] | [4] | [5]

Cc1cc(=O)[nH]o1
inactive: [1] | [8] | [4] | [10] | [6] | [5] | [7]

C=CC(C)=O
inactive: [1] | [2] | [3] | [4] | [5]

CCOP(=S)(Oc1ccc([N+](=O)[O-])cc1)c1ccccc1 (stereo unspecified)
inactive: [1] | [8] | [4] | [5]

CCOS(C)(=O)=O
inactive: [1] | [8] | [3] | [4] | [5]

NC(=O)CI
inactive: [1] | [8] | [2] | [4] | [5]

NNC(=O)c1cccnc1
inactive: [1] | [8] | [3] | [4] | [5]

O=NN1CCNCC1
inactive: [1] | [2] | [3] | [4] | [5]

ClC=C(Cl)Cl
inactive: [1] | [2] | [3] | [4] | [5]

Cn1sc(Cl)cc1=O
inactive: [1] | [4] | [5]
inactive and 21.7 µM (active): [2]
inactive and 54.5 µM (active): [3]

O=C(NC(=O)c1c(F)cccc1F)Nc1ccc(OC(F)(F)C(F)OC(F)(F)F)c(Cl)c1 (stereo unspecified)
inactive: [1] | [4] | [5]
active: [2] 4.22 µM | [3] 1.06 µM

CC1(C)[C@H](C=C(Cl)Cl)[C@@H]1C(=O)O[C@@H](C#N)c1cccc(Oc2ccccc2)c1
inactive: [1] | [2] | [4] | [5]

CC(=O)C(C)(C)C
active: [2] 3.18 µM | [3] 4.01 µM
inactive: [1] | [4] | [5]

CC1C(=O)C[C@]2(C(C)C)C[C@H]12 (stereo partly specified)
inactive: [1] | [2] | [3] | [4] | [5]

COc1cc(CC(C)N)cc2c1OCO2 (stereo unspecified)
inactive: [1] | [2] | [3] | [4] | [5]

O=C(CBr)c1ccccc1
active: [2] 61.5 µM
inactive: [1] | [4] | [5]

O=C(O)c1ccccc1C(=O)Nc1cccc2ccccc12
inactive: [1] | [4] | [5]
active: [2] 54.5 µM

CC(C)(C)c1cc([N+](=O)[O-])cc([N+](=O)[O-])c1O
active: [1] 1.09 µM | [2] 21.6 µM | [3] 19.3 µM | [4] 13.8 µM | [5] 24.3 µM

Cc1c(F)c(F)c(COC(=O)C2C(/C=C(\Cl)C(F)(F)F)C2(C)C)c(F)c1F (stereo unspecified)
inactive: [1] | [2] | [4]

COc1cc(Cl)c(OC)cc1Cl
inactive: [1] | [2] | [4] | [5]

c1ccoc1
inactive: [1] | [3] | [4] | [5]

O=[Se]=O
active: [2] 0.341 µM | [3] 0.242 µM | [5] 19.2 µM
inactive: [1] | [4]

CC(C)N(CCC(C(N)=O)(c1ccccc1)c1ccccn1)C(C)C (stereo unspecified)
inactive: [1] | [3] | [4] | [5]

C=CCN1CC[C@]23c4c5ccc(O)c4O[C@H]2C(=O)CC[C@@]3(O)[C@H]1C5
inactive: [1] | [2] | [3] | [4] | [5]

CCOC(=O)C(Cl)C(C)=O (stereo unspecified)
inactive: [1] | [3] | [4] | [5]

CCCC(=O)Cl
inactive: [1] | [3] | [4] | [5]

CC(C)(CCl)C(=O)Cl
inactive: [1] | [3] | [4] | [5]

COC(N)=O
inactive: [1] | [3] | [4] | [5]

Cc1ccccc1CCl
inactive: [1] | [3] | [4] | [5]

O=S(=O)(Cl)c1ccccc1
inactive: [1] | [2] | [3] | [4] | [5]

C[C@H]1CNCCc2ccc(Cl)cc21
inactive: [1] | [4] | [5]
active: [2] 13.3 µM

Nc1nc(=S)[nH][nH]1
inactive: [1] | [4] | [5]
active: [2] 48.6 µM

CC(C)=CCOc1c2occc2cc2ccc(=O)oc12
inactive: [1] | [4] | [9] | [10] | [6] | [5] | [7]

OCCCBr
inactive: [1] | [2] | [3] | [4] | [5]
